According to ChEMBL document CHEMBL4513146, “CO-ADD screening of Karazin Kharkiv National University (Ukraine) compounds”:
Entries with a potency or affinity are not part of this list.

The molecules below were run on Cryptococcus neoformans. Settings: Concentration 32 ug.mL-1; ASSAY_TEST Inhibition of Fungal Growth; detection method Resazurin; Absorption (OD600-OD570); plate type 384well; NBS; CORNING #3640.

SMILES | Inhibition [%]
CCN(C(=O)CSc1nnc2c3cc(-c4ccc(OC)cc4)nn3ccn12)c1ccccc1 | -1.74
COc1ccc(NC(=O)c2ccc3nn(CC(=O)N4CCN(c5ccccc5)CC4)c(=O)n3c2)cc1 | -6.91
COc1ccc(N2CCN(C(=O)Cn3nc4c(Oc5ccc(C)cc5)nccn4c3=O)CC2)cc1 | -9.68
CC1CCCN(c2nccn3c(=O)n(CC(=O)Nc4ccc(Br)cc4F)nc23)C1 (stereo not given) | -8.97
Cc1cc(C)cc(N(Cc2cccc(F)c2)S(=O)(=O)c2cccn3c(C)nnc23)c1 | -7.1
Cc1cc(C)cc(NC(=O)Cn2nc3c4cc(-c5ccc(Cl)cc5)nn4ccn3c2=O)c1 | -7.11
O=C(CSc1nnc2c(=O)n(-c3ccc(F)cc3)ccn12)N1CCN(c2ccccc2F)CC1 | -7.82
CCc1ccc(N(Cc2ccc(C)cc2)S(=O)(=O)c2cccn3c(C)nnc23)cc1 | -6.65
CCCc1nnc2c(=O)n(CC(=O)Nc3ccc(Br)cc3)c3ccccc3n12 | -25.88
COc1ccccc1Cn1c(=O)c2sccc2n2c(=O)n(Cc3c(F)cccc3Cl)nc12 | -30.55
O=c1n(Cc2nc(-c3ccc4c(c3)OCO4)no2)nc2ccc(-c3ccccc3)nn12 | -13.29
CCc1nnc2c(SCC(=O)NCc3ccccc3Cl)nc3ccccc3n12 | -17.43
COc1cccc(Sc2nc3ccccc3n3c(=O)n(CC(=O)N4CCCc5ccccc54)nc23)c1 | -20.75
CCOc1ccc(-n2ccn3c(SCC(=O)Nc4ccc(F)cc4F)nnc3c2=O)cc1 | -5.09
CCCCOc1ccc(-c2cc3c4nnc(SCC(=O)Nc5cc(C)ccc5OC)n4ccn3n2)cc1 | -16.58
O=C(Cn1nc2c(SC3CCCCC3)nccn2c1=O)Nc1cccc(Br)c1 | -20.18
Cc1cc2nn(CC(=O)Nc3ccc(F)cc3F)c(=O)n2c(Nc2ccc(F)c(C)c2)n1 | -8.52
Cc1nnc2c(=O)n(CC(=O)Nc3ccc(Cl)cc3)c3ccccc3n12 | -11.19
CCOc1ccc(NC(=O)CSc2nnc3c(=O)n(-c4ccc(OCC)cc4)ccn23)cc1 | -11.05
COc1ccc(NC(=O)Cn2nc3nc(N4CCCCCC4)ccn3c2=O)cc1Cl | -7.14

SMILES | Inhibition [%]
O=C(Cn1nc2ccc(SC3CCCCC3)nn2c1=O)NCc1ccc(Cl)cc1 | -20.43
Cc1ccc(-n2ccn3c(=O)n(Cc4ccccc4)nc3c2=O)cc1C | -10.01
CCCn1c(=O)c2sccc2n2c(=O)n(CC(=O)c3cccc(OC)c3)nc12 | -27.27
COc1cccc(Sc2nc3ccccc3n3c(=O)n(CC(=O)Nc4ccc(C)cc4)nc23)c1 | -30.42
COc1ccc(NC(=O)Cn2nc3c(N4CCCC4)nccn3c2=O)cc1 | -6.3
O=C(Cn1nc2c3sccc3ncn2c1=O)Nc1ccc2c(c1)OCO2 | -18.53
O=c1c2sccc2n2c(=O)n(Cc3cccc(F)c3)nc2n1Cc1cccs1 | -19.84
Cc1cc(C)c(NC(=O)Cn2nc3c(SC4CCCCC4)nccn3c2=O)c(C)c1 | -24.78
O=C(CSc1nnc2n(CC3CCCO3)c(=O)c3sccc3n12)Nc1ccc(F)cc1Cl (stereo not given) | -23.1
COc1cccc(-n2ccn3c(SCc4ccc(Cl)cc4)nnc3c2=O)c1 | -6.31
Cc1ccc(NC(=O)Cn2nc3c(SC4CCCCC4)nccn3c2=O)cc1 | -28.82
COc1ccc(NC(=O)C(C)Sc2nnc3c(=O)n(-c4ccc(C)c(C)c4)ccn23)cc1 (stereo not given) | -9
Cc1ccc(-c2cc3c4nn(CC(=O)Nc5ccccc5Br)c(=O)n4ccn3n2)cc1C | -11.06
Cc1nnc2ccc(S(=O)(=O)N(Cc3ccccc3)c3ccc(F)cc3)cn12 | -1.68
COc1cccc(Sc2nc3ccccc3n3c(=O)n(CC(=O)Nc4ccc(C)c(C)c4)nc23)c1 | -4.85
Cc1cc(C)cc(Oc2nc3ccccc3n3c(=O)n(CC(=O)Nc4ccc5c(c4)OCO5)nc23)c1 | -19.74
O=C(CSc1nnc2c(=O)n(-c3cccc(F)c3)ccn12)Nc1ccc(Br)cc1 | -9.7
CSc1ccc(CNC(=O)Cn2nc3c(Oc4ccccc4)nccn3c2=O)cc1 | -8.38
COc1ccc(-c2cc3c4nn(CC(=O)Nc5cc(OC)ccc5OC)c(=O)n4ccn3n2)cc1 | -25.14
O=C(Cn1nc2c(SC3CCCCC3)nccn2c1=O)Nc1ccc(Cl)cc1F | -29.46
